Hits are enriched below; roughly 11% of the tested compounds scored in any of these assays.
Pf growth 48h – inhibits P. falciparum growth in the first generation, 48 h. P. falciparum luciferase growth in erythrocytes, 48 h. hit rate 5.9% among 310,000. Potency, µM (series often up to 28.7 µM), actives largely listed as inhibitors. AID 504832
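Luminescence readout; reporter = integrated firefly luciferase in P. falciparum. RBC culture at 2% hematocrit, 0.1% parasitemia final, 37 C/5% CO2; decreased signal taken as growth inhibition.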
HCV inh – HCV inhibition | Huh7.5.1 HCVcc-Cre infection, luciferase reporter, 44 h | Potency, µM (series often up to 41.8 µM), usual class: inhibitors | hit rate 3.4% among 340,000 | AID 651820
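Cells seeded at 1,000/well and cultured 4 h, then compounds added followed by HCVcc-Cre virus (~0.5 moi). After 44 h further culture, luciferase substrate was added, plates held 15 min at room temperature, and luminescence read for 15 sec.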
AMA1-RON2 inh – AMA1-RON2 (P. falciparum) interaction inhibition; AlphaScreen AMA1-biotinylated RON2 peptide binding; hit rate 0.2% among 360,000; AID 720542; Potency, µM (top dose mostly 58.2 µM), usual class: inhibitors; further: nearly all actives have a fitted effect of over 45% in size
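AMA1 (3D7) with his tag at 25 nM final met compounds first, then biotinylated RON2 peptide at 25 nM; detection used donor plus acceptor beads, 10 µg/mL apiece, read by AlphaScreen after 30 min at room temperature.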
Pf growth 96h – P. falciparum growth inhibition at 96 hour, primary screen for plastid delayed-death inhibitors; Potency, µM (highest dose often 28.7 µM), hits mostly inhibitors; AID 504834; P. falciparum luciferase reporter growth, 96 h; hit rate 6.9% among 320,000
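P. falciparum expressing integrated firefly luciferase, in erythrocytes at 2% hematocrit, 0.05% parasitemia, incubated with compounds 96 h at 37 C, 5% CO2. Growth inhibition read as loss of luminescence; two-generation exposure targets delayed-death apicoplast inhibitors.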
Of the large screens only hits and unclear results are named; the others gave an inactive call. The call rests on the fitted dose curve; in most records, active means well fitted curve in the direction sought with a large enough effect; inconclusive means small, poorly fitted or top-dose-only effect, or another doubt; inactive means no such curve, though single readings can be large; an effect the other way counts as inactive or inconclusive.

COc1cc(S(=O)(=O)NCCOC23CC4CC(CC(C4)C2)C3)c(OC)cc1Cl	Pf growth 48h inconclusive, HCV inh inconclusive
COc1cc(C2C(C#N)=C(C)NC(C)=C2C#N)cc(OC)c1OC	Pf growth 48h 9.3µM, Pf growth 96h 12µM
Cc1ccc2c(c1)cc(CN(Cc1cccnc1)C(=O)NCc1ccccc1)c1nnnn12	Pf growth 96h inconclusive
CC[n+]1c(/C=C/C=C/N(C(C)=O)c2ccccc2)sc2cc(OC)ccc21	Pf growth 48h 9.28µM, HCV inh inconclusive, AMA1-RON2 inh inconclusive
Cc1cccc(OCCSCc2nc3ccccc3[nH]2)c1	Pf growth 48h inconclusive, HCV inh 6.31µM, Pf growth 96h inconclusive
CN(C)CCCN1c2ccccc2CCc2ccccc21	none (no result: Pf growth 48h, HCV inh, Pf growth 96h)
CCc1cccc(C)c1NC(=S)NCc1ccc2[nH]c(C)cc2c1	Pf growth 48h 13.1µM, HCV inh inconclusive, Pf growth 96h 10.4µM
COc1cc(OC)cc(-c2oc3cccnc3c2C#CCCO)c1	HCV inh 7.08µM, Pf growth 96h inconclusive
CCCCSc1nnc(CCNC(=O)OC(C)(C)C)o1	none
O=C(CSc1nnc2c(n1)[nH]c1ccccc12)Nc1ccc(S(=O)(=O)Nc2ncccn2)cc1	none
Cc1ccccc1NC(=O)CSc1nnc(NC(=O)c2ccco2)s1	none (no result: HCV inh)
CCN1/C(=C/C=C/C=C/c2sc3ccccc3[n+]2CC)Sc2ccccc21	Pf growth 48h 3µM, Pf growth 96h 3.4µM (no result: AMA1-RON2 inh)
O=C(/C=C/[C@H]1O[C@@H](n2cnc3c(NC(=O)c4ccccc4)ncnc32)[C@H](O)[C@@H]1O)NCc1cccs1	none (no result: Pf growth 48h, HCV inh, Pf growth 96h)
O=C(N/N=C/c1ccc([N+](=O)[O-])o1)c1cc(-c2ccc(-c3ccccc3)cc2)nc2ccccc12	Pf growth 48h inconclusive, Pf growth 96h inconclusive
COc1ccccc1N1CCN(C(=O)CCc2nnc3ccc(N4CCCC4)nn23)CC1	Pf growth 96h inconclusive
O=C(N/N=C/c1cccnc1)c1ccc(NC(=O)c2ccc(Cl)cc2)cc1	Pf growth 48h inconclusive, HCV inh inconclusive
O=C1NC(Cc2ccccc2)c2nc3cc(Cl)ccc3c(=O)n2-c2ccccc21 (stereo unspecified)	HCV inh 3.5µM (no result: Pf growth 48h, AMA1-RON2 inh, Pf growth 96h)
COc1ccc(OC)c(-n2c(SCC(=O)NCC3CCCO3)nc3ccccc3c2=O)c1 (stereo unspecified)	none (no result: Pf growth 48h, Pf growth 96h)
CCCCCCn1c(N2CCN(c3ccccc3)CC2)nc2c1c(=O)n(C)c(=O)n2C	Pf growth 48h 6.6µM, HCV inh inconclusive, AMA1-RON2 inh inconclusive (no result: Pf growth 96h)
CCN(c1ccccc1)S(=O)(=O)c1ccc(OC)c(NC(=O)c2c(C)noc2C)c1	HCV inh inconclusive
CCN1/C(=C/C=C/c2sc3ccccc3[n+]2CC)Sc2ccccc21	Pf growth 48h 0.33µM, HCV inh 1.6µM, AMA1-RON2 inh inconclusive, Pf growth 96h 0.15µM
CC(=O)Nc1ccc(CN(C)CC2CCCN(CCc3cccc(C(F)(F)F)c3)C2)cc1 (stereo unspecified)	Pf growth 48h 4.1µM, HCV inh 1.4µM, Pf growth 96h inconclusive
OCC1(CO)COC(C(Cl)(Cl)Cl)OC1	none (no result: HCV inh, AMA1-RON2 inh)
Cc1nnsc1S(=O)c1ccc(Cl)cc1 (stereo unspecified)	HCV inh inconclusive, Pf growth 96h 1.7µM (no result: Pf growth 48h)
Cc1cc2oc(=O)cc(Cn3ncc(Cl)c(Cl)c3=O)c2cc1Cl	Pf growth 48h inconclusive, HCV inh 11µM, Pf growth 96h inconclusive
Cc1ccc(C(C)C)c(Oc2cnccn2)c1	none
O=C(CCc1nc(-c2ccc(F)cc2)no1)Nc1cccc(C(=O)NC2CC2)c1	HCV inh 14.1µM (no result: Pf growth 48h, Pf growth 96h)
C=CCn1c(CSCc2ccc(Cl)cc2Cl)nnc1SCC(=O)Nc1ccc(C(=O)O)cc1	none
c1ccc(C[C@H]2CNCCN2CC2(c3ccccc3)CC2)cc1	Pf growth 48h inconclusive, HCV inh inconclusive, Pf growth 96h inconclusive
COC(=O)Cn1c(=NC(=O)c2ccc([N+](=O)[O-])s2)sc2cc(Br)ccc21	Pf growth 48h inconclusive, HCV inh inconclusive, Pf growth 96h 0.828µM (no result: AMA1-RON2 inh)
CCC1=C(OC(=O)N(CC)CC)N2C(=O)OC(=NCC3CC3)[C@]2(Cc2ccccc2)[C@H]2C1=CC[C@H]1C(=O)N(C)C(=O)[C@H]12	Pf growth 48h 10µM, Pf growth 96h 9.3µM
CCCCN1CCc2c1nc1ccc(Br)cc1c2N	HCV inh inconclusive, Pf growth 96h 1.7µM (no result: Pf growth 48h)
CC1CCCN(C(=O)c2ccc([N+](=O)[O-])o2)C1 (stereo unspecified)	Pf growth 48h 13.1µM, Pf growth 96h inconclusive
COC(=O)C1=C(Nc2ccc(C)cc2)C=C(C)C(C(=O)OC)C1c1cccc(OC)c1 (stereo unspecified)	Pf growth 48h 2.6µM, HCV inh inconclusive, Pf growth 96h 1.7µM
COCCCNC(=O)CN1C(=O)CSc2ncccc21	Pf growth 96h 2.62µM
CCN(CC)c1cccc(OCC(=O)N(C)CCC#N)c1	Pf growth 48h 10.4µM
Cc1cc(C(=O)COC(=O)c2cccc(O)c2)c(C)n1C1CC1	HCV inh inconclusive
O=C(N/N=C/c1cccnc1)c1ccccc1OCc1ccc(Br)cc1	Pf growth 48h 9.3µM, HCV inh inconclusive
COCCNC(=S)N1CCN(Cc2cccc(OC)c2)CC1	Pf growth 96h inconclusive
CC(C)(C)NC(=O)C(c1c[nH]c2ccccc12)N(C(=O)Cn1nnc(-c2ccc(Cl)cc2)n1)c1ccccc1F (stereo unspecified)	Pf growth 48h inconclusive, HCV inh 10µM
Cc1cccc(C)c1-c1ccc(CN2C(CC(C)C)C(=O)N(Cc3cn(CCO)nn3)CCS2(=O)=O)cc1 (stereo unspecified)	none (no result: Pf growth 48h, Pf growth 96h)
COc1ccc(F)c(-c2nc(CN3CCN(C(=O)c4ccco4)CC3)c(C)o2)c1	none
OC1CCN(Cc2cn(Cc3ccccc3)nc2-c2cc3ccccc3o2)CC1	Pf growth 48h 13.1µM, HCV inh inconclusive
Nc1ccc(C(=O)N/N=C/c2sc(N3CCOCC3)nc2-c2ccccc2)cc1	Pf growth 48h inconclusive, HCV inh inconclusive, Pf growth 96h inconclusive
COc1cc(C(=O)Nc2sc3c(c2C(=O)NCc2ccco2)CCCC3)cc(OC)c1OC	HCV inh inconclusive, Pf growth 96h 1.7µM (no result: Pf growth 48h)
Cc1ccc(-n2c(-c3cccs3)nc3nc4ccccc4nc32)cc1	Pf growth 96h 2.9µM (no result: AMA1-RON2 inh)
Cc1ccc(S(=O)(=O)NCCc2cn3nc(C)c(C)nc3n2)cc1C	HCV inh inconclusive
CCOC(=O)c1c(C)n(C)c2ccc(OC(C)=O)cc12	HCV inh inconclusive, Pf growth 96h inconclusive
COc1cccc(NC(=O)CSc2nn3c(=O)c(C)nnc3s2)c1	Pf growth 48h inconclusive, Pf growth 96h 9.3µM
CCC(C)[C@H]1CN=C(N)N1CCc1cc(C(F)(F)F)cc(C(F)(F)F)c1 (stereo partly specified)	Pf growth 48h 4.65µM, Pf growth 96h 2.08µM
CCc1cccc(NC(=O)c2cccc(S(=O)(=O)N3CCN(C)CC3)c2)c1	none
COCCn1c(SCC(=O)Nc2ccc(S(=O)(=O)N(C)C)cc2)nc2ccccc21	Pf growth 96h 4.1µM (no result: Pf growth 48h)
O=C(N/N=C\c1ccc([N+](=O)[O-])s1)c1cncc(Br)c1	Pf growth 48h 8.28µM, HCV inh 10µM, Pf growth 96h 3.29µM
COc1ccccc1CN1CC(C(=O)NCc2nc3ccccc3n2C)CCC1=O (stereo unspecified)	none (no result: HCV inh)
COc1ccc(OC)c(CN2C(=O)CSCC2(C)C(=O)Nc2c(C)cccc2C)c1 (stereo unspecified)	none (no result: Pf growth 48h, HCV inh, Pf growth 96h)

Bioassay records: PubChem BioAssay, National Center for Advancing Translational Sciences (NCATS)
